# Data: the supplement of paper PMC8975748
# Counter-ions that a name gives are not always drawn.
# System: Saccharomyces cerevisiae BY4741 SeMeCo community
# Assay: z-score of prototroph abundance vs DMSO median; higher = larger share of this subpopulation than in DMSO controls
# Conditions: 10 µM; 24 h; SM minimal medium; subpopulation (auxotrophy): Prototroph
# Outline: (§1)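 Four plasmids, each restoring a single auxotrophy and encoding a distinct fluorescent protein, were carried by a Saccharomyces cerevisiae BY4741 community. After overnight growth to OD600 1.0 and dilution to 0.3, 70 µl per well was grown for 24 h in minimal SM medium on 384-well plates acoustically predosed with library drugs at 10 µM final. Following paraformaldehyde fixation, automated confocal microscopy was used, with single-auxotroph fluorescent strains defining thresholds and autofluorescence correction. Subpopulation abundance was then scored as a z-score against the vehicle-well median.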
row,SMILES,z-score of prototroph abundance
1,CCC[S+]([O-])c1ccc2[nH]c(NC(=O)OC)nc2c1 (stereo not given) [Albendazole Oxide],0.33
2,O=C(O)C1=C(CSc2nnnn2CS(=O)(=O)O)CS[C@@H]2[C@H](NC(=O)[C@H](O)c3ccccc3)C(=O)N12 [Cefonicid sodium],0.12
3,CN(C)CCCN1c2ccccc2Sc2ccccc21 [Promazine hydrochloride],0.19
4,CC1(C)S[C@@H]2[C@H](NC(=O)[C@H](N)c3ccc(O)cc3)C(=O)N2[C@H]1C(=O)O [Amoxicillin trihydrate],-0.1
5,Cc1cccc(N(C)C(=S)Oc2ccc3ccccc3c2)c1 [Tolnaftate],0.3
6,Fc1ccc([C@@H]2CCNC[C@H]2COc2ccc3c(c2)OCO3)cc1 [Paroxetine mesylate],0.14

# System: Saccharomyces cerevisiae BY4741 SeMeCo community
# Assay: z-score of subpopulation abundance vs DMSO median, subpopulation auxotrophic for L; higher = larger share of this subpopulation than in DMSO controls
# Conditions: 10 µM; 24 h; SM minimal medium; subpopulation (auxotrophy): L
# Outline: as §1
row,SMILES,z-score of subpopulation abundance
1,CCC[S+]([O-])c1ccc2[nH]c(NC(=O)OC)nc2c1 (stereo not given) [Albendazole Oxide],-0.98
2,O=C(O)C1=C(CSc2nnnn2CS(=O)(=O)O)CS[C@@H]2[C@H](NC(=O)[C@H](O)c3ccccc3)C(=O)N12 [Cefonicid sodium],-0.08
3,O=C(O)CCCCCCCC(=O)O [Azelaic acid],-0.32
4,CN[C@H]1CC[C@@H](c2ccc(Cl)c(Cl)c2)c2ccccc21 [Sertraline HCl],-0.29
5,Cc1cccc(N(C)C(=S)Oc2ccc3ccccc3c2)c1 [Tolnaftate],-0.24
6,COc1ccc2cc([C@H](C)C(=O)O)ccc2c1 [Naproxen],-0.03

# System: Saccharomyces cerevisiae BY4741 SeMeCo community
# Assay: z-score of subpopulation abundance vs DMSO median, subpopulation auxotrophic for U; higher = larger share of this subpopulation than in DMSO controls
# Conditions: 10 µM; 24 h; SM minimal medium; subpopulation (auxotrophy): U
# Outline: as §1
row,SMILES,z-score of subpopulation abundance
1,CCC[S+]([O-])c1ccc2[nH]c(NC(=O)OC)nc2c1 (stereo not given) [Albendazole Oxide],0.49
2,O=C(O)C1=C(CSc2nnnn2CS(=O)(=O)O)CS[C@@H]2[C@H](NC(=O)[C@H](O)c3ccccc3)C(=O)N12 [Cefonicid sodium],0.61
3,O=C(O)CCCCCCCC(=O)O [Azelaic acid],0.62
4,CN[C@H]1CC[C@@H](c2ccc(Cl)c(Cl)c2)c2ccccc21 [Sertraline HCl],-0.41
5,CN(C)CCCN1c2ccccc2Sc2ccccc21 [Promazine hydrochloride],0.34
6,CC1(C)S[C@@H]2[C@H](NC(=O)[C@H](N)c3ccc(O)cc3)C(=O)N2[C@H]1C(=O)O [Amoxicillin trihydrate],0.03
7,Cc1cccc(N(C)C(=S)Oc2ccc3ccccc3c2)c1 [Tolnaftate],-0.32
8,COc1ccc2cc([C@H](C)C(=O)O)ccc2c1 [Naproxen],-1.21
9,Fc1ccc([C@@H]2CCNC[C@H]2COc2ccc3c(c2)OCO3)cc1 [Paroxetine mesylate],0.96

# System: Saccharomyces cerevisiae BY4741 SeMeCo community
# Assay: z-score of subpopulation abundance vs DMSO median, subpopulation auxotrophic for H; higher = larger share of this subpopulation than in DMSO controls
# Conditions: 10 µM; 24 h; SM minimal medium; subpopulation (auxotrophy): H
# Outline: as §1
row,SMILES,z-score of subpopulation abundance
1,O=C(O)C1=C(CSc2nnnn2CS(=O)(=O)O)CS[C@@H]2[C@H](NC(=O)[C@H](O)c3ccccc3)C(=O)N12 [Cefonicid sodium],0.28
2,O=C(O)CCCCCCCC(=O)O [Azelaic acid],0.43
3,CN[C@H]1CC[C@@H](c2ccc(Cl)c(Cl)c2)c2ccccc21 [Sertraline HCl],-1.14
4,CN(C)CCCN1c2ccccc2Sc2ccccc21 [Promazine hydrochloride],-0.82
5,CC1(C)S[C@@H]2[C@H](NC(=O)[C@H](N)c3ccc(O)cc3)C(=O)N2[C@H]1C(=O)O [Amoxicillin trihydrate],-0.05
6,Cc1cccc(N(C)C(=S)Oc2ccc3ccccc3c2)c1 [Tolnaftate],-1.13
7,COc1ccc2cc([C@H](C)C(=O)O)ccc2c1 [Naproxen],0.45
8,Fc1ccc([C@@H]2CCNC[C@H]2COc2ccc3c(c2)OCO3)cc1 [Paroxetine mesylate],-0.34

# System: Saccharomyces cerevisiae BY4741 SeMeCo community
# Assay: z-score of subpopulation abundance vs DMSO median, subpopulation auxotrophic for LU; higher = larger share of this subpopulation than in DMSO controls
# Conditions: 10 µM; 24 h; SM minimal medium; subpopulation (auxotrophy): LU
# Outline: as §1
row,SMILES,z-score of subpopulation abundance
1,CN(C)CCCN1c2ccccc2Sc2ccccc21 [Promazine hydrochloride],0.52
2,CC1(C)S[C@@H]2[C@H](NC(=O)[C@H](N)c3ccc(O)cc3)C(=O)N2[C@H]1C(=O)O [Amoxicillin trihydrate],0.61
3,Cc1cccc(N(C)C(=S)Oc2ccc3ccccc3c2)c1 [Tolnaftate],-0.35

# System: Saccharomyces cerevisiae BY4741 SeMeCo community
# Assay: z-score of subpopulation abundance vs DMSO median, subpopulation auxotrophic for LM; higher = larger share of this subpopulation than in DMSO controls
# Conditions: 10 µM; 24 h; SM minimal medium; subpopulation (auxotrophy): LM
# Outline: as §1
row,SMILES,z-score of subpopulation abundance
1,CCC[S+]([O-])c1ccc2[nH]c(NC(=O)OC)nc2c1 (stereo not given) [Albendazole Oxide],-0.25
2,O=C(O)C1=C(CSc2nnnn2CS(=O)(=O)O)CS[C@@H]2[C@H](NC(=O)[C@H](O)c3ccccc3)C(=O)N12 [Cefonicid sodium],-0.87
3,CN[C@H]1CC[C@@H](c2ccc(Cl)c(Cl)c2)c2ccccc21 [Sertraline HCl],-0.97
4,CN(C)CCCN1c2ccccc2Sc2ccccc21 [Promazine hydrochloride],-0.08
5,CC1(C)S[C@@H]2[C@H](NC(=O)[C@H](N)c3ccc(O)cc3)C(=O)N2[C@H]1C(=O)O [Amoxicillin trihydrate],0.15
6,Cc1cccc(N(C)C(=S)Oc2ccc3ccccc3c2)c1 [Tolnaftate],-0.04
7,COc1ccc2cc([C@H](C)C(=O)O)ccc2c1 [Naproxen],-0.86
8,Fc1ccc([C@@H]2CCNC[C@H]2COc2ccc3c(c2)OCO3)cc1 [Paroxetine mesylate],-0.87
